Screening data (PubChem)
The list is not random: actives were taken first. Their share in the collection is about 2.5%.
Cruzain noTriton – cruzain (T. cruzi) inhibition without detergent. Potency, µM, without a hit: max response, negative = inhibition, hits mostly inhibitors. P25779. purified cruzain, Z-FR-AMC fluorescence, no detergent. 2.3% of 200,000 active;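 note: plate controls were enzyme without inhibitor for no effect and buffer without enzyme for full effect; nearly all actives have a fitted effect of over 40% in size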
Target sequence (P25779 123-467 limits assumed): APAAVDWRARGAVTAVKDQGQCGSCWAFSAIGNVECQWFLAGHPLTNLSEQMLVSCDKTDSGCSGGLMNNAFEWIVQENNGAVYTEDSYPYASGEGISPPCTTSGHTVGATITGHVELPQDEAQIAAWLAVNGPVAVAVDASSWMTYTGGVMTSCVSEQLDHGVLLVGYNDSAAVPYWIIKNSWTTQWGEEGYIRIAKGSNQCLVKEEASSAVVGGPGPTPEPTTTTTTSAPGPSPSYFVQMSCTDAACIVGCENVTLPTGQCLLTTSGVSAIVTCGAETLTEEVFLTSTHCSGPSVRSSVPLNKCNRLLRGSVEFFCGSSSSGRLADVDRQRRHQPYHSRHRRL
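Purified cruzain at 1.5 nM, pre-incubated 15 min with compound at room temperature in 100 mM sodium acetate pH 5.5, 5 mM DTT, 0.00005% Triton X-100. Reaction started with 2 uM Z-FR-AMC; AMC fluorescence increase over 60 s gives rate.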
Cruzain inh Det – inhibitors of Trypanosoma cruzi cruzain with detergent; purified cruzain, Z-FR-AMC fluorescence, 0.01% Triton; Potency, µM, inactives show max response, negative = inhibition, most hits filed as inhibitors; P25779; 0.43% of 200,000 active; AID 1478;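 note: plate controls were neutral wells for no effect and buffer without enzyme for full effect; nearly all actives have a fitted effect of over 40% in size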
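Sodium acetate buffer (100 mM, pH 5.5) containing 5 mM DTT and 0.01% Triton X-100 hosted 1.5 nM cruzain and test compound for 15 min at room temperature. Cleavage of 2 uM Z-FR-AMC was then tracked by fluorescence.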
* = called active by the depositor; ? = inconclusive. Calls come from the whole dose curve; as a rule, active = well fitted curve in the direction sought with a large enough effect; inconclusive = small, poorly fitted or top-dose-only effect, or another doubt; inactive = no such curve, though single readings can be large; an effect the other way counts as inactive or inconclusive. Potency is the fitted concentration of half-maximal effect.

SMILES	Cruzain noTriton	Cruzain inh Det
CCOC(=O)c1[nH]c(C)c(CCC(=O)N2CCN(c3cc(Cl)ccc3C)CC2)c1C	?	-3%
CC(C)OC(=O)c1c(NC(=O)C2c3ccccc3Oc3ccccc32)sc2c1CCCC2	6.3µM*	-7%
CC(C)Sc1nnc([C@@H](N)Cc2c[nH]c3ccccc23)o1	7%	-2%
O=S(=O)(Nc1ccc2oc3c(c2c1)CCCC3)c1cc(Cl)ccc1Cl	32µM*	-3%
CCOC(=O)c1c(NC(=O)/C=C/c2ccc3c(c2)OCO3)sc(C)c1C	2%	3%
CC(C)NCc1c(O)c(Br)cc2oc3c(c12)CCCC3	13µM*	0%
CCOc1ccc(S(=O)(=O)Nc2ccc3c(c2)CCCN3S(=O)(=O)c2ccc(C)cc2)cc1	?	-2%
CCOc1ccc(CCNC(=O)CCSCc2cccc(Cl)c2)cc1OCC	?	0%
CCOc1ccccc1-c1nc(-c2ccc(NC(=O)Cc3ccccc3OC)cc2)no1	25µM*	4%
Cc1cc(C)n(-c2nc(C)nc(NCc3ccccc3)n2)n1	-4%	4%
COc1ccc(C(CNC(=O)COc2cc(C)cc(C)c2)N2CCOCC2)cc1 (stereo not given)	1%	-1%
COc1ccccc1CN(Cc1cc2cc(C)ccc2[nH]c1=O)Cc1nnnn1Cc1ccco1	-8%	-20%
CCCC1=Nc2cc(C(=O)NCCc3ccccc3)ccc2Sc2ccc(C)cc21	?	-2%
CCOC(=O)C1=C(CN2CCN(c3ccccc3F)CC2)NC(=O)NC1c1ccc(Cl)cc1 (stereo not given)	4%	-3%
COc1ccc(CCNC(=O)CCCn2c(=O)c3cccn3c3ccc(F)cc32)cc1OC	2%	-1%
CCCCCCCCCCCCCCCCCCNC(=O)OCC(COP(=O)([O-])OCC[n+]1ccsc1)OC (stereo not given)	?	2%
Cc1ccc2nc(NC(=O)c3cccs3)sc2c1	-8%	0%
Cc1cc(C)cc(N2CCn3c2nc2c3c(=O)n(CCCc3ccccc3)c(=O)n2C)c1	5%	-2%
CCC12CN3CC(CC)(CN(C1)C3c1cccc(OC)c1O)C2=O (stereo not given)	-2%	0%
Cc1ccc(CCNC(=O)c2ccc3c(c2)c(C)c(C)n3Cc2ccccc2)cc1	13µM*	2%
Cc1cccc(CSc2ccc3nnc(-c4cccs4)n3n2)c1	32µM*	-4%
c1ccc(CNc2oc(-c3ccccc3)nc2-c2ccccc2)cc1	-10%	-1%
Cc1nc(NC(=O)CC(C)C)sc1-c1csc(Nc2ccc(Cl)cc2Cl)n1	16µM*	-1%
Cc1cccc(C2=NN(c3ccccc3)[C@H](CO)[C@H]2C)c1	35µM*	-2%
O=C(Nc1ccc(OC(F)(F)F)cc1)c1cc2ccccn2n1	25µM*	-2%
SMILES	Cruzain noTriton	Cruzain inh Det
COc1ccc(C2=NS(=O)(=O)N(C)C(C(=O)N(C)Cc3ccccc3)=C2)cc1OC	-12%	-8%
COc1cccc(N2CC(NC(=O)c3ccc(S(=O)(=O)N4CCCCC4)cc3)CC2=O)c1 (stereo not given)	9%	-2%
CCOC(=O)c1ccc(NS(=O)(=O)c2cc(-c3onc(C)c3C)ccc2C)cc1	1%	-9%
C/C=C/C(=O)OCC(=O)Nc1nc2ccc(C)cc2s1	20µM*	0%
O=C(Cc1nnc(NC(=O)Nc2ccc(Cl)cc2)s1)NCc1ccccc1	10µM*	1%
COc1ccc(-n2c(=O)cc(N3CCN(c4ccccc4)CC3)[nH]c2=O)cc1	-3%	5%
CCOC(=O)c1sc2ccccc2c1S(=O)(=O)N1CCN(c2ccccc2)CC1	32µM*	-4%
Cc1nnc(NC(=O)CSc2nc3c([nH]c4ccccc43)c(=O)n2-c2ccc(Cl)cc2)s1	-5%	-1%
COc1ccc(S(=O)(=O)Nc2ccccc2C(=O)NCc2ccco2)cc1Br	25µM*	?
COc1cc(NC(=O)c2ccc(Cl)cc2Cl)ccc1-c1cc2ccccc2oc1=O	20µM*	1%
CCOC(=O)c1c(-c2ccc(C)o2)csc1NC(=S)NC(=O)c1ccccc1Br	32µM*	-3%
CCOc1cc(C#N)c(NC(=O)c2cccc(S(=O)(=O)N3CCOCC3)c2)cc1OCC	?	-3%
COc1ccc(Br)cc1C1CC(=O)N2CN(Cc3ccccc3)CSC2=C1C#N (stereo not given)	32µM*	?
COC(=O)c1ccc(NC(=O)CCc2c(C)nc3c(c(C)nn3C(C)(C)C)c2C)cc1	?	-8%
COc1ccc(OCc2nc3c4c(-c5ccccc5)c(-c5ccccc5)oc4ncn3n2)cc1	-3%	-3%
Cc1ccc(C(=O)C(OC(=O)CN2C(=O)c3ccccc3C2=O)c2ccccc2)cc1 (stereo not given)	?	3%
COc1ccccc1-c1nnc(Nc2nc3c(OC)cccc3s2)o1	32µM*	?
O=C(Nc1nnc(C2CCCCC2)s1)c1ccc(Br)s1	25µM*	-2%
CC(=O)Nc1ccc(C2Sc3ccccc3NC3=C2C(=O)c2ccccc23)cc1 (stereo not given)	-5%	-9%
COc1ccc(/C=C2\SC(=S)N(CCC(=O)NC3=NCCS3)C2=O)cc1OC	-15%	-12%
CCOc1ccc(-c2nn(-c3ccccc3)cc2/C=C2\SC(N)=NC2=O)cc1C	8%	-1%
COc1ccc(N2CCN(C(=O)Cn3cnc4nc5c(cc4c3=O)CCCC5)CC2)cc1	25%	-3%
COc1cccc(-n2c(SCc3cc(=O)oc4cc(O)c(O)cc34)nc3ccccc3c2=O)c1	25µM*	-15%
CC(=O)Nc1cccc(-c2nnc(SCC(=O)c3cc([N+](=O)[O-])ccc3Br)o2)c1	-17%	-5%
Cc1ccc(-n2nc3ccc(NC(=O)c4ccc5c(c4)OCO5)cc3n2)cc1	-6%	-1%
SMILES	Cruzain noTriton	Cruzain inh Det
O=C(C[C@@H](C(=O)O)N1CCOCC1)c1ccccc1	1%	3%
CNc1ncncc1-c1ccc(C(=O)N(C)C)cc1	0%	6%
O=C(c1ccc(-c2ccc(Cl)cc2)o1)N1CCN(c2ccc([N+](=O)[O-])cc2Cl)CC1	7.9µM*	-4%
CCc1ccc(C2Sc3ccccc3NC3=C2C(=O)c2ccccc23)cc1 (stereo not given)	?	-8%
O=C(OCc1nc2ccccc2s1)c1cccs1	-4%	0%
O=C(CNC(=O)c1ccc(Br)cc1)NCCc1nc2ccccc2[nH]1	8%	-9%
CC(=O)N1CCc2cc(Br)cc(S(=O)(=O)N3CCC(C(=O)Nc4cccc(C)c4C)CC3)c21	20%	-5%
COc1ccc(-c2nc3c(C#N)c[nH]n3c2NC2CCCC2)c(OC)c1	?	-5%
CCOc1ccc(CCNC(=O)CCCn2nc(C)c3sc4ccccc4c3c2=O)cc1	?	-8%
CCOC(=O)c1sc2nc(SCC(=O)NCc3ccco3)n(Cc3ccccc3)c(=O)c2c1C	7.9µM*	2%
O=C(Cn1cnc2ccccc2c1=O)Nc1ccc2c(c1)CCC2	3%	-2%
Cc1ccn2cc(CCNS(=O)(=O)c3ccc(F)c(C(F)(F)F)c3)nc2c1	25µM*	-5%
CCCn1c(C)nc2c(N(CCN(C)C)Cc3ccccc3)nc(C)nc21	1%	-4%
CC(C)=C(C#N)c1nc2ccccc2s1	-5%	-7%
